Activity change, negative = inhibition and Potency data for 93 molecules are collected here from PubChem BioAssay AID894 (National Center for Advancing Translational Sciences (NCATS), 2007).

Structures are written as SMILES. Hit rate of the full screen: of about 150,000 compounds, about 6,500 (4.3%) were called active. Roughly 12% stayed inconclusive and do not appear here. Many of the other results were omitted from the sample, so actives are more common in it than they were. Values without a mark were called inactive. Calls come from the whole dose curve; as a rule, active = well fitted inhibition curve with a large enough effect (not every such curve was filed as active); inconclusive = small, poorly fitted or top-dose-only effect, or another doubt; inactive = no such curve, though single readings can be large or run the other way.
% is set by controls: 0 for no effect and ±100 for the full control effect; potency is the fitted concentration of half-maximal effect.

15-hydroxyprostaglandin dehydrogenase [NAD(+)] (Homo sapiens), sequence (P15428 whole entry, looked up): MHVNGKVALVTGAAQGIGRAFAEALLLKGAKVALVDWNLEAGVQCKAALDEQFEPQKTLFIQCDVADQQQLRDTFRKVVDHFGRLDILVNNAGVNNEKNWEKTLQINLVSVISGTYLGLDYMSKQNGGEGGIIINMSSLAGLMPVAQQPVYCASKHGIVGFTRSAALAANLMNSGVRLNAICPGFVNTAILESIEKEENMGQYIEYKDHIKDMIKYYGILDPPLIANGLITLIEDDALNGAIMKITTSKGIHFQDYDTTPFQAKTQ

The experiment deals with 15-hydroxyprostaglandin dehydrogenase [NAD(+)] (Homo sapiens) (UniProt P15428). Briefly: qHTS Assay for Inhibitors of HPGD (15-Hydroxyprostaglandin Dehydrogenase). As to conditions: purified HPGD, NADH fluorescence kinetic, PGE2 substrate; activity change, negative = inhibition: hits give low values. The procedure, abridged:
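NADH formation kinetics: reaction with 30 uM PGE2 and 1 mM NAD+ (final), 20 nM enzyme, Tris-HCl pH 8 with Tween 20, after 15 min compound preincubation at room temperature. Fluorescence change, last versus first of five reads.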
For orientation: qHTS replaces the single test concentration by a dilution series.
For `CC(C)C(=O)Nc1ccc(C(=O)NNC(=O)c2cccs2)cc1`, the activity change, negative = inhibition is -13.5%. Turning to `COc1cc(/C=C/C(=O)O)cc(S(=O)(=O)Nc2ccccc2SC)c1OC`, the activity change, negative = inhibition is -7.12%.

As for `COC(=O)c1nc2ccccc2s1`, the activity change, negative = inhibition is 0.316%. The same measure, in the same setting: the same measure for `COc1ccc(N2C(=O)CC(SC(C)C)C2=O)cc1` (stereo not drawn): -4.33%.

As for `COc1cc(/C=C2/C(=O)ON=C2C)ccc1OCc1ccccc1F`, the Potency was 1.58 µM (active). Take `O=C(Nc1cc(=O)[nH]c2ncnn12)c1ccccc1Cl`: the Potency is 22.4 µM (active). In the case of `CCOP(=O)(OCC)C(Nc1cccc(C)c1)c1ccc(F)cc1` (stereo not drawn), the activity change, negative = inhibition is -7.61%. As to `CCCCC(NS(=O)(=O)c1ccc(C)cc1)C(=O)Oc1ccc2c3c(c(=O)oc2c1)CCC3` (stereo not drawn), the activity change, negative = inhibition is -8.04%. Still for that read-out and setting: the same measure for `Cc1ccc(C(=O)NCC2CCCO2)o1` (stereo not drawn): -12%; for `CCC(C)(C(=O)NC1CCCCC1)N(C)C(=O)c1ccc2c(c1)OCO2` (stereo not drawn): -0.912%; for `COc1ccc(-n2c(C)csc2=S)cc1`: -9.23%. `O=[N+]([O-])c1cc(C(F)(F)F)ccc1NN=C1CCCC1`: the activity change, negative = inhibition is -7.57%. `CCOc1ccc(/C=N/NC(N)=S)cc1`: the activity change, negative = inhibition was -6.57%. As to `Cc1ccc(OCCCC(=O)N2CCOCC2)c(C)c1`, the Potency is 20 µM (active). With `N#CC1=C(SCc2ccccc2)NC(=O)C(C#N)C12CCCC2` (stereo not drawn), the Potency is 17.8 µM (active).

Turning to `Clc1ccccc1CSc1nnc(-c2ccco2)c(-c2ccco2)n1`, the Potency was 12.6 µM (active). On to `Cn1c(=O)c(Sc2ccc(Cl)cc2)c(O)c2ccccc21`, for which the activity change, negative = inhibition is -12.7%. On to `NC1CCN(O)C1=O` (stereo not drawn), for which the activity change, negative = inhibition was -4.5%. On to `Nc1nnc(SCC(=O)OCc2ccc(Cl)c(Cl)c2)s1`, for which the activity change, negative = inhibition was -17.6%. As for `COc1ccc(Cc2nnc(N/N=C/c3ccccc3O)[nH]c2=O)cc1OC`, the activity change, negative = inhibition is -16.1%. Take `O=C1NC(c2ccccc2)=NC1(Nc1ccccn1)C(F)(F)F` (stereo not drawn): the activity change, negative = inhibition was -0.712%. As to `Cc1ccc(S(=O)(=O)N(C)C)cc1NC(=O)/C=C/c1cccs1`, the activity change, negative = inhibition was -12.9%. As for `CCOc1ccc(N2C(=O)CC(N(O)c3ccccc3)C2=O)cc1` (stereo not drawn), the activity change, negative = inhibition is -7.04%.

On to `O=C(CSc1nnc(-c2cccnc2)n1CCc1ccccc1)NCc1ccccc1`, for which the activity change, negative = inhibition is -12.6%. In the case of `CN(C)c1ccc(/C=N/N(Cc2ccccc2)c2ccccc2)cc1`, the activity change, negative = inhibition is -11.9%. In the case of `O=C(c1cccnc1)N(c1cc2sc(=O)oc2c2ccccc12)S(=O)(=O)c1ccccc1`, the Potency was 17.8 µM (active). Take `CCOc1ccc2nc(SC(CC)C(=O)Nc3cc(C)on3)sc2c1` (stereo not drawn): the activity change, negative = inhibition was 0.253%. On the same count and under the same terms, next, `Cc1ccccc1OCC(=O)Nc1nc(C)c(C(=O)N(C)C)s1`: -1.51%. With `O=C(OC1CCOC1=O)c1cccc(S(=O)(=O)Nc2ccc(F)cc2)c1` (stereo not drawn), the activity change, negative = inhibition was -0.633%. For `COc1cc(C2CC(=O)N3CN(Cc4ccccc4)CSC3=C2C#N)ccc1OCc1ccccc1` (stereo not drawn), the Potency was 10 µM (active).

Regarding `C=C(C)c1cccc(C(C)(C)NC(=O)NC2CCCC2)c1`, the activity change, negative = inhibition was -3.62%. Take `N#C/C(=C/c1cccc([N+](=O)[O-])c1)c1nnc2n1CCCCC2`: the Potency was 20 µM (active).

Regarding `COc1ccc(CCNC(=O)c2ccco2)cc1`, the activity change, negative = inhibition was -3.27%.

In the case of `CC(Oc1ccccc1F)C(=O)NN` (stereo not drawn), the activity change, negative = inhibition is -6.91%.

Consider `O=C(c1cccs1)n1nc(NCc2ccccc2)nc1NCc1ccccc1`, for which the activity change, negative = inhibition is -18.3%.

For `CC(C)Cc1cc(C(=O)NCCc2ccccc2)no1`, the activity change, negative = inhibition was -20.6%.

As to `O=C(Cc1ccccc1)NCc1ccc(F)cc1`, the activity change, negative = inhibition is -22.4%.

As to `C[C@H]1Cc2c(COc3ccccc3)nc3c(c2CO1)CN(C(=O)Nc1cccc(C#N)c1)CC3`, the activity change, negative = inhibition was 0.277%. Turning to `CCCCN1C(=O)c2ccc(C(=O)Nc3ccc(S(=O)(=O)N(C)C)cc3)cc2C1=O`, the activity change, negative = inhibition is -11.6%. Turning to `COCCOC(=O)c1c(C)oc2cc(Br)c(OCC(N)=O)cc12`, the activity change, negative = inhibition is -7.04%. As for `O=C(Nc1nnc(SCc2ccccc2)s1)c1ccco1`, the activity change, negative = inhibition was -28%. For `COCCNC(=S)N/N=C/c1c(C)[nH]c2ccccc12`, the activity change, negative = inhibition is -19.3%.

In the case of `Cc1ccc2[nH]c(C(=O)O)c(NC(=O)c3ccccc3[N+](=O)[O-])c2c1`, the activity change, negative = inhibition is -8.36%. Consider `S=c1[nH]nc2c3c4c(sc3ncn12)CCCC4`, for which the Potency was 20 µM (active).

On to `O=C(CN1C(=O)c2ccccc2S1(=O)=O)N1CCc2ccccc21`, for which the activity change, negative = inhibition is -12.2%.

For the molecule `O=C1CC(Sc2ncn[nH]2)C(=O)N1c1ccccc1` (stereo not drawn), the Potency was 12.6 µM (active).

As to `COc1cc(/C=C/C(=O)N2c3ccccc3Sc3ccc(C(F)(F)F)cc32)cc(OC)c1OC`, the activity change, negative = inhibition is -14.1%.

Regarding `CC(=O)Nc1ccc(/C(C)=N/NC(=O)CN(c2ccccc2Br)S(C)(=O)=O)cc1`, the activity change, negative = inhibition was -3.71%. For the molecule `Nc1c(C(=O)NCc2ccccc2)sc2nc3c(cc12)C(=O)CCC3`, the activity change, negative = inhibition is -24.2%. Consider `Cc1ccc(-n2c(Cc3cccs3)nnc2SCC(=O)OC(C)C)cc1`, for which the activity change, negative = inhibition was -15.1%. Consider `COc1ccc(N2CCN(Cc3cc(=O)oc4ccc5ccccc5c34)CC2)cc1`, for which the activity change, negative = inhibition was -9.86%.

Regarding `O=C(N/N=C/c1ccc2c(c1)OCO2)c1ccc(Cn2cc([N+](=O)[O-])cn2)o1`, the activity change, negative = inhibition was -8.13%. Same read-out and setting: next, `Cc1ccc(SCCC(=O)OCC(=O)Nc2ncc(Cl)cc2Cl)cc1`: -8.54%. Regarding `Cc1cnc(NC(=O)CSc2nnc(-c3ccccc3)n2Cc2ccccc2)s1`, the activity change, negative = inhibition was -9.73%. On to `O=C(CSc1ncnc2scc(-c3ccccc3)c12)NCc1ccc2c(c1)OCO2`, for which the activity change, negative = inhibition is -13.5%.

Take `CCN(CC)S(=O)(=O)c1cccc(C(=O)Nc2ccccc2)c1`: the activity change, negative = inhibition is 0.0347%. As for `COCCOC(=O)c1sc(=S)n(CCOC)c1N`, the Potency was 28.2 µM (active).

As to `Cc1cnc(NC(=O)CSc2nnc(-c3ccc(Cl)cc3Cl)n2N)s1`, the Potency is 25.1 µM (active). Take `CCN1CN(Cc2ccccc2)CNC1=S`: the activity change, negative = inhibition is -9.5%. On the same count and under the same terms, next, `S=C(NCCCc1cnc[nH]1)NCCCN(Cc1ccc(Cl)c(Cl)c1)c1ccc(Br)cn1`: -8.19%. `O=C(/C=C/c1ccc(Cl)cc1Cl)NCc1ccco1`: the Potency is 15.8 µM (active). As for `CCOC(=O)CNC(=O)CSc1nc2cccnc2n1CC`, the activity change, negative = inhibition is -17.6%. Regarding `Cc1ccc(-c2cc(=O)c3ccc(Cl)cc3[nH]2)cc1`, the activity change, negative = inhibition is -2.76%. Take `CCCCC/C=C\C/C=C\CCCCCCCCCC(=O)O`: the activity change, negative = inhibition was -12.4%. For `O=C(NCc1ccco1)c1cc(-c2cccnc2)nc2ccc(Cl)cc12`, the activity change, negative = inhibition was -28%. As for `CN1CCN(c2ccc(S(=O)(=O)N3CCCCC3)cc2NC(=O)Cc2ccccc2F)CC1`, the activity change, negative = inhibition was 3.83%. Same read-out and setting: next, `O=C(CSC1CC(=O)N(CCc2ccccc2)C1=O)Nc1ccc(Cl)cc1` (stereo not drawn): -11.7%.

For the molecule `COCCCNC(=O)c1ccc2c(c1)ncn2-c1ccccc1OC`, the Potency is 11.2 µM (active). `COCCNC(=O)c1ccccc1NS(=O)(=O)c1ccc(C)c([N+](=O)[O-])c1`: the activity change, negative = inhibition was 1.9%. `CCOC(=O)c1sc(NC(=O)CSc2nc(C)cc(C(F)(F)F)n2)c(C#N)c1C`: the Potency was 3.55 µM (active). As for `O=C(N/N=C/c1c(Cl)[nH]c2ccccc12)c1sc2ccccc2c1Cl`, the activity change, negative = inhibition is -16.9%.

For `O=C(CSc1nc2c(cnn2-c2ccc(F)cc2)c(=O)[nH]1)N1CCCCCC1`, the Potency was 15.8 µM (active). Consider `c1ccc(Nc2n[nH]nc2-c2ccccc2)cc1`, for which the Potency was 14.1 µM (active). With `CC(C)CCNC(=O)c1cccnc1Sc1ccccc1`, the activity change, negative = inhibition was -7.91%. Take `O=C(CSc1nc2ccc([N+](=O)[O-])cc2[nH]1)c1ccc(Cl)cc1`: the activity change, negative = inhibition was -4.65%. Take `CCOc1ccc(NC(=O)COc2ccc(C(=O)NC3CCCc4ccccc43)cc2OC)cc1` (stereo not drawn): the activity change, negative = inhibition is -12.8%. As for `Cc1ccc(OCC(=O)OC(C)CN(C)Cc2ccccc2)cc1` (stereo not drawn), the activity change, negative = inhibition was -13.4%.

In the case of `COC(=O)C1=C(C(=O)OC)[C@@H]2N(C)c3ccccc3[C@@]23C[C@@H](C(=O)OC)N(S(=O)(=O)c2ccc(Br)cc2)C3=N1`, the activity change, negative = inhibition is 0.758%. Turning to `Cc1nc(CC(=O)NNS(=O)(=O)c2ccc(F)c(Cl)c2)cs1`, the activity change, negative = inhibition is -9.95%. With `N#C/C(=C(\O)CCl)c1nnc2n1CCCCC2`, the activity change, negative = inhibition was 1.76%. With `CC1CCCCC1NC(=O)CSc1nnc(N)s1` (stereo not drawn), the Potency was 17.8 µM (active).

In the case of `Cc1[nH]c2ccccc2c1/C=N\NC(=O)Cn1nnc(-c2ccccc2)n1`, the activity change, negative = inhibition was -7.96%. Regarding `Cc1cc(F)ccc1S(=O)(=O)N1CCCOC1CNC(=O)C(=O)NCCC1=CCCCC1` (stereo not drawn), the activity change, negative = inhibition was -6.01%.

Take `O=C(NC1CCCC1)C(NS(=O)(=O)c1ccc(Br)s1)c1ccccc1` (stereo not drawn): the activity change, negative = inhibition was -1.61%. For the molecule `CC(NC(=S)Nc1ccccc1)C1COc2ccccc2O1` (stereo not drawn), the activity change, negative = inhibition is -1.93%. Turning to `COc1ccc(O[C@H]2C=C[C@@H](c3ccccc3)O[C@@H]2CO/N=C/C[C@@H]2C=C[C@H](OC(C)=O)[C@@H](COC(C)=O)O2)cc1`, the activity change, negative = inhibition was -8.59%. As for `O=[n+]1c2c(n([O-])c3cc(Br)ccc31)CCC2`, the Potency is 11.2 µM (active). Turning to `CCn1c(SCC(=O)c2ccc3ccccc3c2)nnc1-c1cccs1`, the activity change, negative = inhibition is -18.4%. Take `Cc1cccc(N2CCN(C(=O)c3ccccc3NC(=O)C3CCCCC3C(=O)O)CC2)c1` (stereo not drawn): the activity change, negative = inhibition is -8.91%. For `O=C(CCOc1ccccc1)NCc1ccccc1`, the activity change, negative = inhibition was -13.4%. Take `Cc1ccc(C2=NN(C(=O)CSc3nc(N)cc(N)n3)C(c3ccco3)C2)cc1` (stereo not drawn): the activity change, negative = inhibition was -20.9%. In the case of `O=C(c1cncc(Br)c1)N1CCN(c2ccc([N+](=O)[O-])cc2)CC1`, the activity change, negative = inhibition was -27.4%.

Take `Cc1ccc(S(=O)(=O)N(CC(=O)N2CCc3ccccc3C2)c2cccc(Cl)c2)cc1`: the activity change, negative = inhibition was -8.94%.
